From PubChem BioAssay come the findings set out here.

Active and inactive are the calls of the source.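 The calls were made as follows, unless noted: active = visually confirmed hit in the image check and inhibition above 20%; inconclusive = visually confirmed hit but inhibition not above 20%; inactive = no visual hit in the image check.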 Where a SMILES comes first, the peptide text is derived from it. The star is where a group is joined. Boc = CC(C)(C)OC(=O)*

Usually inhibition stands for the drop in the measured response relative to a control, in per cent.

Sequence of Voltage-gated potassium channel subunit beta-2 (Rattus norvegicus) (P62483 whole entry, looked up): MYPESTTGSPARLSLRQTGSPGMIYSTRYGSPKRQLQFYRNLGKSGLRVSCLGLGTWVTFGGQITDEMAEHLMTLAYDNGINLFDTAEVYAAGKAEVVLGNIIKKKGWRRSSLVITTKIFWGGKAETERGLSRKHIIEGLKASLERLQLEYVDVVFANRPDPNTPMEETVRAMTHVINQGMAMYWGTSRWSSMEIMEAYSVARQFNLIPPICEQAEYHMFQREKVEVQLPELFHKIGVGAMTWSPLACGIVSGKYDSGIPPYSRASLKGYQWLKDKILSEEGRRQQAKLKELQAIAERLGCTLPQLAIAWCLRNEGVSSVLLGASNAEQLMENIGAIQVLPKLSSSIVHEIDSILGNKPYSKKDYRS

Tested on in the first test: not listed separately
The test is described as follows: inhibitors of E-selectin induction by TNFa, primary screen, imaging, HUVEC, immunofluorescence, MLSMR starter and 10KST1 sets (AID 487).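 As to inhibition: signal is fraction of cell area covered by stained E-selectin grains.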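 As to nuclei count: 100% = median nuclei count of all wells on the same plate.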 Particulars: HUVEC TNFalpha-induced E-selectin immunofluorescence imaging, at 2 µM; inhibition: stronger effect = higher value; nuclei count: measured here: cell number, toxicity.
Regarding `CCN(CC(=O)NC(=O)NCc1ccco1)Cc1nc2ccccc2c(=O)[nH]1`, the inhibition is 63.7% (active) and the nuclei count was determined as 68.4%.

`CC(=O)c1nnn(-c2nc(N3CCCC3)nc(N(c3ccccc3)c3ccccc3)n2)c1C`: the nuclei count stood at 95.1% and the inhibition was 51.9% (inactive).

As to `CC(NC(=O)c1ccccc1NC(=O)c1ccco1)C(=O)O` (stereo not given), the nuclei count came to 121% and the inhibition was -67.5% (inactive).

On to `CCN(CC)S(=O)(=O)c1ccc2oc(C(=O)O)c(C)c2c1`, for which the inhibition is -89.3% (inactive) and the nuclei count came out at 104%.

`CCOc1ccc(N(CC(=O)NCC2CCCO2)S(=O)(=O)c2ccc(OC)c(OC)c2)cc1` (stereo not given): the nuclei count is 112% and the inhibition was -47% (inactive).

Regarding `O=C(CSc1nnc(-c2cccs2)o1)N1CCOCC1`, the nuclei count was determined as 118% and the inhibition is -6.3% (inactive).

On to `CCc1c(C)nc(N2CCN(Cc3ccccc3)CC2)[nH]c1=O`, for which the nuclei count was found to be 106% and the inhibition was -51.5% (inactive).

Consider `CCOc1ncccc1C(=O)OCC(=O)Nc1ncc(C(F)(F)F)cc1Cl`, for which the inhibition is -29% (inactive) and the nuclei count stood at 108%.

Regarding `O=C(NCc1n[nH]c(=S)n1-c1ccc(F)cc1)c1ccco1`, the nuclei count amounted to 126% and the inhibition was -72.4% (inactive).

Consider `CCOc1ccccc1N1CCN(c2nc(N)c(C#N)c(CC#N)c2C#N)CC1`, for which the inhibition was -68.9% (inactive) and the nuclei count is 105%.

In the case of `CCOc1ccc2cc(C#N)c(SCC(=O)N3CCCC3)nc2c1`, the nuclei count was 109% and the inhibition was -32% (inactive).

In the case of `COC(=O)c1ccc(CSc2nc3ccccc3c(=O)n2Cc2ccco2)o1`, the inhibition is 1.8% (inactive) and the nuclei count worked out at 114%.

Regarding `CCn1c(C(=O)N2CCCC(C(=O)O)C2)cc2sccc21` (stereo not given), the nuclei count is 115% and the inhibition is -32.2% (inactive).

As to `CCOC(=O)C(CC)(CCC(=O)O)c1csc(N)n1` (stereo not given), the nuclei count stood at 98.1% and the inhibition is 14.4% (inactive).

For the compound `Cc1c(C(=O)O)oc2ccc(S(=O)(=O)NCc3ccccc3)cc12`, the nuclei count came out at 110% and the inhibition was -38.4% (inactive).

Turning to `COc1cc(-c2noc(-c3cccc(Cl)c3)n2)cc(OC)c1OC`, the nuclei count is 113% and the inhibition is -33.7% (inactive).

As to `COc1ccc2c(c1)c1c(n2C(C)=O)C(OC(C)=O)=NCC1`, the nuclei count came out at 128% and the inhibition was -98.4% (inactive).

As to `Nc1c(C2=NCCO2)nnn1Cc1ccccc1`, the nuclei count was 149% and the inhibition was -130% (inactive).

`COc1ccccc1-c1noc(-c2cccnc2)n1`: the inhibition was -6.3% (inactive) and the nuclei count was determined as 125%.

With `CCn1ncc(C2=NOC(C(=O)NCc3ccc(Cl)cc3)C2)c1C` (stereo not given), the inhibition was -240% (inactive) and the nuclei count is 102%.

As to `COC(=O)c1cc(Br)c(=O)n(CCN2CCOCC2)c1`, the inhibition is 5.8% (inactive) and the nuclei count stood at 104%.

`COc1ccc(OC)c(S(=O)(=O)Nc2ccc(C(N)=O)cc2)c1`: the nuclei count was found to be 113% and the inhibition was -57% (inactive).

Take `O=C(Cn1nc(-c2ccc(Cl)cc2)ccc1=O)NCCCN1CCN(Cc2ccccc2)CC1`: the nuclei count worked out at 135% and the inhibition is -351% (inactive).

On to `CCC1Oc2ccccc2N(CC(=O)Nc2ccc(OC)cc2OC)C1=O` (stereo not given), for which the inhibition is -57% (inactive) and the nuclei count was 127%.

With `COCCCNC(=O)CCc1nc(-c2ccccc2Cl)no1`, the nuclei count is 132% and the inhibition is -130% (inactive).

As for `CC(C)(C)OC(=O)N1CCCC1C(=O)N1CCCC1C(=O)N1CCCC1C(=O)O` (stereo not drawn) (Boc-Pro-Pro-Pro-OH; configuration not given here), the inhibition is -59.4% (inactive) and the nuclei count was 102%.

For the compound `CCOC(=O)N1CCN(S(=O)(=O)c2cc(Cl)c(OC)cc2Cl)CC1`, the nuclei count worked out at 112% and the inhibition is -101% (inactive).

`c1ccc(Cn2nnnc2C(c2ccccn2)N2CCOCC2)cc1` (stereo not given): the inhibition was -85.1% (inactive) and the nuclei count worked out at 116%.

`Cc1nn(-c2ccc(F)cc2)c2nc(N)c(C#N)c(-c3cccs3)c12`: the inhibition is -126% (inactive) and the nuclei count was determined as 160%.

For the compound `O=C(c1ccc(NS(=O)(=O)c2cccs2)cc1)N1CCCCC1`, the inhibition is -31.7% (inactive) and the nuclei count was 96.5%.

For `O=c1c2nnn(Cc3ccccc3)c2ncn1-c1ccccc1`, the nuclei count was determined as 99% and the inhibition is 9% (inactive).

For the compound `COc1cccc(CNC(=O)CCn2c(=O)oc3ccccc32)c1`, the inhibition was -28.3% (inactive) and the nuclei count turned out to be 104%.

As to `COc1ccc(-c2nn(-c3ccccc3)cc2/C=N/n2cnnc2)cc1OC`, the inhibition was -74.5% (inactive) and the nuclei count stood at 108%.

Regarding `CN(CCC#N)C(=O)COC(=O)c1ccc(Cl)c(S(N)(=O)=O)c1`, the nuclei count was determined as 102% and the inhibition is -96.3% (inactive).

Consider `CC(C)C(=O)Nc1nnc(CCc2nnc(NC(=O)C(C)C)s2)s1`, for which the nuclei count was 114% and the inhibition is -80.3% (inactive).

Regarding `CCN(CCCNC(=O)c1cn(CC)c2ccc(S(=O)(=O)N(C)C)cc2c1=O)c1cccc(C)c1`, the inhibition was -62.7% (inactive) and the nuclei count amounted to 116%.

As for `Cc1ccc(S(=O)(=O)n2nc(OC(=O)c3ccco3)cc2N)cc1`, the inhibition is -8.9% (inactive) and the nuclei count is 150%.

With `COc1ccc2c(C(=O)CN(C)C3CCCCC3)c[nH]c2c1`, the nuclei count was 96.7% and the inhibition was -20.8% (inactive).

On to `CCOC(=O)CN(C)Cc1c[nH]c2ccccc12`, for which the inhibition was 17.6% (inactive) and the nuclei count is 78.5%.

In the case of `CCOC(=O)N1CCN(C(=O)CN(C)S(=O)(=O)c2ccc(OC)c(OC)c2)CC1`, the nuclei count stood at 102% and the inhibition is 17.8% (inactive).

Another test has as its target Voltage-gated potassium channel subunit beta-2 (Rattus norvegicus) (UniProt P62483). Kind of test: KvBeta enzyme negative modulators, primary screen, biochemical, NADPH fluorescence (AID 622;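 active = fluorescence slope higher than the sample average by over 3 SD, cut at about -0.22 in these data, passing the limit was not always enough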;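 also: slope of raw intensity against log time taken from 70 to 1610 s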). Particulars: recombinant KvBeta, 4-cyanobenzaldehyde reduction, at 10 µM, stronger effect = higher value.
With `CCN(CC(=O)NC(=O)NCc1ccco1)Cc1nc2ccccc2c(=O)[nH]1`, the fluorescence slope was -0.561 (inactive).

Take `CC(=O)c1nnn(-c2nc(N3CCCC3)nc(N(c3ccccc3)c3ccccc3)n2)c1C`: the fluorescence slope was -0.58 (inactive).

Take `CC(NC(=O)c1ccccc1NC(=O)c1ccco1)C(=O)O` (stereo not given): the fluorescence slope is -0.551 (inactive).

As for `CCN(CC)S(=O)(=O)c1ccc2oc(C(=O)O)c(C)c2c1`, the fluorescence slope was -0.473 (inactive).

For the compound `CCOc1ccc(N(CC(=O)NCC2CCCO2)S(=O)(=O)c2ccc(OC)c(OC)c2)cc1` (stereo not given), the fluorescence slope is -0.572 (inactive).

Regarding `O=C(CSc1nnc(-c2cccs2)o1)N1CCOCC1`, the fluorescence slope is -0.539 (inactive).

As to `CCc1c(C)nc(N2CCN(Cc3ccccc3)CC2)[nH]c1=O`, the fluorescence slope is -0.507 (inactive).

In the case of `CCOc1ncccc1C(=O)OCC(=O)Nc1ncc(C(F)(F)F)cc1Cl`, the fluorescence slope was -0.588 (inactive).

Consider `O=C(NCc1n[nH]c(=S)n1-c1ccc(F)cc1)c1ccco1`, for which the fluorescence slope was -0.463 (inactive).

In the case of `CCOc1ccccc1N1CCN(c2nc(N)c(C#N)c(CC#N)c2C#N)CC1`, the fluorescence slope was -0.592 (inactive).

In the case of `CCOc1ccc2cc(C#N)c(SCC(=O)N3CCCC3)nc2c1`, the fluorescence slope was -0.551 (inactive).

Consider `COC(=O)c1ccc(CSc2nc3ccccc3c(=O)n2Cc2ccco2)o1`, for which the fluorescence slope is -0.563 (inactive).

Regarding `CCn1c(C(=O)N2CCCC(C(=O)O)C2)cc2sccc21` (stereo not given), the fluorescence slope is -0.485 (inactive).

As to `CCOC(=O)C(CC)(CCC(=O)O)c1csc(N)n1` (stereo not given), the fluorescence slope is -0.518 (inactive).

As for `Cc1c(C(=O)O)oc2ccc(S(=O)(=O)NCc3ccccc3)cc12`, the fluorescence slope was -0.432 (inactive).

Turning to `COc1cc(-c2noc(-c3cccc(Cl)c3)n2)cc(OC)c1OC`, the fluorescence slope was -0.568 (inactive).

As for `COc1ccc2c(c1)c1c(n2C(C)=O)C(OC(C)=O)=NCC1`, the fluorescence slope is -0.166 (active).

Turning to `Nc1c(C2=NCCO2)nnn1Cc1ccccc1`, the fluorescence slope is -0.597 (inactive).

As to `COc1ccccc1-c1noc(-c2cccnc2)n1`, the fluorescence slope is -0.568 (inactive).

On to `CCn1ncc(C2=NOC(C(=O)NCc3ccc(Cl)cc3)C2)c1C` (stereo not given), for which the fluorescence slope is -0.421 (inactive).

Consider `COC(=O)c1cc(Br)c(=O)n(CCN2CCOCC2)c1`, for which the fluorescence slope is -0.43 (inactive).

`COc1ccc(OC)c(S(=O)(=O)Nc2ccc(C(N)=O)cc2)c1`: the fluorescence slope was -0.519 (inactive).

As for `O=C(Cn1nc(-c2ccc(Cl)cc2)ccc1=O)NCCCN1CCN(Cc2ccccc2)CC1`, the fluorescence slope was -0.585 (inactive).

With `CCC1Oc2ccccc2N(CC(=O)Nc2ccc(OC)cc2OC)C1=O` (stereo not given), the fluorescence slope is -0.533 (inactive).

For `COCCCNC(=O)CCc1nc(-c2ccccc2Cl)no1`, the fluorescence slope is -0.556 (inactive).

Turning to `CC(C)(C)OC(=O)N1CCCC1C(=O)N1CCCC1C(=O)N1CCCC1C(=O)O` (stereo not drawn) (Boc-Pro-Pro-Pro-OH; configuration not given here), the fluorescence slope was -0.571 (inactive).

In the case of `CCOC(=O)N1CCN(S(=O)(=O)c2cc(Cl)c(OC)cc2Cl)CC1`, the fluorescence slope was -0.509 (inactive).

In the case of `c1ccc(Cn2nnnc2C(c2ccccn2)N2CCOCC2)cc1` (stereo not given), the fluorescence slope was -0.577 (inactive).

With `Cc1nn(-c2ccc(F)cc2)c2nc(N)c(C#N)c(-c3cccs3)c12`, the fluorescence slope is -0.437 (inactive).

On to `O=C(c1ccc(NS(=O)(=O)c2cccs2)cc1)N1CCCCC1`, for which the fluorescence slope is -0.474 (inactive).

For the compound `O=c1c2nnn(Cc3ccccc3)c2ncn1-c1ccccc1`, the fluorescence slope was -0.411 (inactive).

In the case of `COc1cccc(CNC(=O)CCn2c(=O)oc3ccccc32)c1`, the fluorescence slope was -0.551 (inactive).

In the case of `COc1ccc(-c2nn(-c3ccccc3)cc2/C=N/n2cnnc2)cc1OC`, the fluorescence slope was -0.464 (inactive).

As for `CN(CCC#N)C(=O)COC(=O)c1ccc(Cl)c(S(N)(=O)=O)c1`, the fluorescence slope was -0.539 (inactive).

Consider `CC(C)C(=O)Nc1nnc(CCc2nnc(NC(=O)C(C)C)s2)s1`, for which the fluorescence slope is -0.552 (inactive).

Turning to `CCN(CCCNC(=O)c1cn(CC)c2ccc(S(=O)(=O)N(C)C)cc2c1=O)c1cccc(C)c1`, the fluorescence slope is -0.475 (inactive).

Turning to `Cc1ccc(S(=O)(=O)n2nc(OC(=O)c3ccco3)cc2N)cc1`, the fluorescence slope was -0.554 (inactive).

As to `COc1ccc2c(C(=O)CN(C)C3CCCCC3)c[nH]c2c1`, the fluorescence slope is -0.561 (inactive).

Consider `CCOC(=O)CN(C)Cc1c[nH]c2ccccc12`, for which the fluorescence slope is -0.426 (inactive).

In the case of `CCOC(=O)N1CCN(C(=O)CN(C)S(=O)(=O)c2ccc(OC)c(OC)c2)CC1`, the fluorescence slope is -0.614 (inactive).
